Among the test systems are HCT-15 colon; HT29 colon; SNB-75 CNS; SNB-19 CNS; U251 CNS; PC-3 prostate; SK-MEL-5 melanoma; UACC-62 melanoma; LOX IMVI melanoma; SK-MEL-28 melanoma.
Common to all, as to experiment: NCI-60 one-dose screen, 48 h (100 = growth as untreated, 0 = no growth, -100 = all killed)
What all share (conditions): 10 µM

This is part of a sample that, as a whole, favours compounds with a hit. Of some 83,000 tested, about 20% had one in any assay.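 For each line, cells grew in 96-well plates with the test compound present at a single concentration for 48 hours.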 Unmarked numbers belong to inactive results. The source made the active and inactive calls. Rule for the calls: active = growth percent below 10; inactive = the rest.

For the compound `COc1ccc(-c2cc(-c3ccc(Cl)cc3)nc(SCCCC(=O)NO)n2)cc1OC`, the growth in the assay with HCT-15 colon was -4% (active); in the assay with HT29 colon, 6.66% (active); in the assay with SNB-75 CNS, 2.56% (active); in the assay on SNB-19 CNS, 14.8%; in the assay with U251 CNS, 12.4%; with PC-3 prostate, -5.41% (active). Also, the growth in the assay on SK-MEL-5 melanoma is -55.9% (active); in the assay with UACC-62 melanoma, -60.1% (active); with LOX IMVI melanoma, -64.8% (active); in the assay with SK-MEL-28 melanoma it was 20.5%.

`COc1cc(OC)c2c(=O)c(O)c(-c3ccccc3)oc2c1`: the growth is 51.7% in the assay with HCT-15 colon; 99.6% in the assay on HT29 colon; 76% in the assay on SNB-75 CNS; 62.4% in the assay with SNB-19 CNS; 47.1% with U251 CNS; 67.1% in the assay with PC-3 prostate. Besides, the growth with SK-MEL-5 melanoma is 72.4%; in the assay on UACC-62 melanoma, 72.1%; in the assay on LOX IMVI melanoma it was 59.1%; in the assay on SK-MEL-28 melanoma it was 95.8%.

Turning to `N#Cc1c(N)nc(-c2cc(F)cc(C(F)(F)F)c2)nc1-c1ccccc1F`, the growth in the assay with HCT-15 colon was 67.4%; in the assay on HT29 colon, 39.7%; in the assay on SNB-75 CNS it was 13.6%; with SNB-19 CNS, 46.5%; in the assay with U251 CNS, 19.5%; in the assay with PC-3 prostate it was 81.4%. The growth in the assay with SK-MEL-5 melanoma was 93.6%; in the assay with UACC-62 melanoma it was 84%; in the assay on LOX IMVI melanoma, 54%; in the assay on SK-MEL-28 melanoma, 75.9%.

For the compound `CCCCC(CC)CN=C(N)NC(N)=NCCCCCCN=C(N)NC(N)=NCC(CC)CCCC` (stereo not given), the growth is 7.37% (active) in the assay with HCT-15 colon; -82.8% (active) with HT29 colon; -72.5% (active) with SNB-75 CNS; -87.2% (active) with SNB-19 CNS; -89.8% (active) with U251 CNS; -69.7% (active) in the assay on PC-3 prostate. The growth with SK-MEL-5 melanoma was -89.8% (active); in the assay on UACC-62 melanoma, -58% (active); in the assay on LOX IMVI melanoma, -80.8% (active); with SK-MEL-28 melanoma it was -79.6% (active).

On to `O=[N+]([O-])c1ccc(/C(=C/c2ccccc2)[n+]2ccccc2)cc1`, for which the growth is 104% with HCT-15 colon; 106% in the assay on HT29 colon; 98.7% in the assay on SNB-75 CNS; 103% in the assay on SNB-19 CNS; 94.3% with U251 CNS; 99% with PC-3 prostate. Also, the growth in the assay with SK-MEL-5 melanoma was 103%; in the assay with UACC-62 melanoma, 100%; in the assay on LOX IMVI melanoma it was 105%; with SK-MEL-28 melanoma it was 105%.

Consider `CCOC(=O)c1cc(C(=O)c2cc(OC)c(OC)c(OC)c2)n2nc(C)ccc12`, for which the growth in the assay with HCT-15 colon is 25.3%; with HT29 colon it was 8.05% (active); in the assay with SNB-75 CNS, 47.7%; with SNB-19 CNS, 54%; in the assay on U251 CNS it was 19.1%; in the assay with PC-3 prostate, 30.6%. For the same compound, the growth in the assay with SK-MEL-5 melanoma was 3.09% (active); in the assay on UACC-62 melanoma it was 59%; in the assay on LOX IMVI melanoma, 31%; in the assay on SK-MEL-28 melanoma, 70.3%.

`COc1ccc(/C=C/c2nnc(/C=C/c3ccc(OC)c(OC)c3)o2)cc1OC`: the growth in the assay with HCT-15 colon is 21.6%; with HT29 colon, -7.7% (active); in the assay with SNB-75 CNS it was 38.4%; in the assay on SNB-19 CNS, 14.8%; in the assay with U251 CNS, 16.2%; in the assay on PC-3 prostate, 31.5%. The growth in the assay with SK-MEL-5 melanoma was 2.81% (active); with UACC-62 melanoma, 9.17% (active); in the assay with LOX IMVI melanoma, 4.41% (active); in the assay with SK-MEL-28 melanoma, 30.6%.

On to `CCCCC/C=C/C/C=C/CCCCCCCC1=NC(C)(C)CN1C(C)C`, for which the growth in the assay with HCT-15 colon was -3.26% (active); in the assay with HT29 colon, -21% (active); in the assay on SNB-75 CNS, 42.7%; in the assay with SNB-19 CNS, 47.3%; in the assay on U251 CNS, 0.562% (active); in the assay on PC-3 prostate, 28.9%. Also, the growth in the assay with SK-MEL-5 melanoma is 30.1%; in the assay with UACC-62 melanoma, 15.1%; in the assay on LOX IMVI melanoma, 12.9%; in the assay with SK-MEL-28 melanoma, 72%.

`CN(C)CCCN1c2ccccc2CCc2ccc(Cl)cc21`: the growth with HCT-15 colon was 51.4%; in the assay with HT29 colon, 18.8%; with SNB-75 CNS it was 39.2%; in the assay on SNB-19 CNS, 96.1%; in the assay on U251 CNS it was 55.4%; in the assay with PC-3 prostate, 40.8%. Besides, the growth was -29.7% (active) in the assay on SK-MEL-5 melanoma, 7.82% (active) in the assay with UACC-62 melanoma, 56.9% in the assay on LOX IMVI melanoma and 36.9% with SK-MEL-28 melanoma.

`Cc1c[nH]c(=O)n(Cc2nnc(CCC(=O)c3nc4ccccc4[nH]3)o2)c1=O`: the growth in the assay on HCT-15 colon is 65.3%; in the assay with HT29 colon, 8.43% (active); in the assay with SNB-75 CNS, -33% (active); with SNB-19 CNS, 33.2%; in the assay on U251 CNS it was 16.6%; in the assay on PC-3 prostate it was 19.3%. Moreover, the growth in the assay with SK-MEL-5 melanoma was 13.2%; with UACC-62 melanoma it was 41%; in the assay with LOX IMVI melanoma, 35.6%; with SK-MEL-28 melanoma, 40.9%.

For the compound `CCOC(=O)C(C)(c1ccccc1)c1ccccc1`, the growth in the assay with HCT-15 colon was 104%; in the assay with HT29 colon, 96.2%; with SNB-75 CNS, 94.2%; in the assay on SNB-19 CNS, 99.3%; with U251 CNS it was 104%; in the assay on PC-3 prostate, 97.8%. The growth was 108% with SK-MEL-5 melanoma, 102% with UACC-62 melanoma, 102% in the assay with LOX IMVI melanoma and 111% in the assay on SK-MEL-28 melanoma.

In the case of `CCCN1CN2C(=O)N3CN(CCC)CN4C(=S)N(C1)C2C34` (stereo not given), the growth with HCT-15 colon is 98.2%; with HT29 colon, 99.5%; in the assay on SNB-75 CNS it was 81%; in the assay with SNB-19 CNS, 101%; in the assay with U251 CNS, 97.3%; in the assay with PC-3 prostate, 91.5%. For the same compound, the growth in the assay on SK-MEL-5 melanoma was 107%; in the assay on UACC-62 melanoma it was 98%; with LOX IMVI melanoma, 103%; in the assay on SK-MEL-28 melanoma, 93.4%.

For the compound `S=C(NCc1ccccc1)NCc1ccccc1`, the growth in the assay with HCT-15 colon was 107%; in the assay on HT29 colon, 97%; in the assay with SNB-75 CNS, 82.2%; with SNB-19 CNS, 95.1%; in the assay on U251 CNS it was 91.6%; in the assay with PC-3 prostate, 84.3%. The growth in the assay on SK-MEL-5 melanoma was 98.3%; in the assay on UACC-62 melanoma it was 102%; with LOX IMVI melanoma it was 95.6%; in the assay with SK-MEL-28 melanoma, 107%.
